Screens deposited in PubChem BioAssay by several laboratories.
Compounds with a hit are over-represented: about 1.1% of the library has one in this group of screens.
MazEF act = activators of E. coli MazEF toxin-antitoxin RNase, primary screen, biochemical, fluorescence, uHTS | Endoribonuclease toxin MazF (Escherichia coli (strain K12)), P0AE70 | FAM/BHQ RNA-DNA oligo cleavage fluorescence, 5 h | activation, % at 20 µM | actives 0.32% (n = 350,000) | AID 504720, 2011; in the data active means activation above about 50%
Target sequence (P0AE70 whole entry, looked up): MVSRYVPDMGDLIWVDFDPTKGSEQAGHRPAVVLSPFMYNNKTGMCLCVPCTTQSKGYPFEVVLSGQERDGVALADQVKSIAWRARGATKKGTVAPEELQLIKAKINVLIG
BJeLR lethal = MLPCN primary cell-based screen for lethality selective to Ras in HRASV12 cells | actives 0.17% (n = 300,000) | inhibition, % (test concentration not listed) | BJeLR (HRASV12) viability, CellTiter-Glo ATP luminescence, 48 h; in the data active means inhibition above about 50%; inconclusive means no clear call, values can overlap the other calls
PfHsp40 rescue = rescue of yeast from PfHsp40 toxicity, primary screen, S. cerevisiae, ATP luminescence | actives 0.68% (n = 340,000) | growth rescue, % at 12.5 µM | AID 504582, 2011 | S. cerevisiae expressing PfHsp40, growth rescue; in the data active means growth rescue above about 28%, passing the limit was not always enough; inconclusive means no clear call, values can overlap the other calls;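 further: yeast W303a lacking pdr1 and pdr3 grown in galactose medium; growth measured after three days at 30 °C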
BioA inh-1 = M. tuberculosis BioA enzyme inhibitors, primary screen, biochemical, plate reader, single point, HTS. 7,8-diaminopelargonic acid synthase BioA (Mycobacterium tuberculosis). purified M. tuberculosis BioA enzyme. inhibition, % at 9.99 µM. actives 0.096% (n = 360,000); in the data active means inhibition above about 40%; inconclusive means no clear call, values can overlap the other calls
SARS 3CLpro inh = SARS-CoV 3CLpro protease inhibitors, primary screen, biochemical, quenched FRET; AID 1706, 2009; Replicase polyprotein 1ab (Severe acute respiratory syndrome coronavirus), P0C6X7; inhibition, % at 6 µM; recombinant SARS-CoV 3CLpro, quenched FRET peptide cleavage; actives 0.14% (n = 290,000); in the data active means inhibition above about 12%
Y pestis TopoI = Yersinia pestis topoisomerase I inhibitors, primary screen, biochemical, cleavage product accumulation, plate reader, single point; Y. pestis Topo-I cleavage product accumulation; activity, % at 10 µM; actives 0.064% (n = 360,000); AID 504884, 2011; in the data active means activity above about 50%, passing the limit was not always enough; inconclusive means no clear call, values can overlap the other calls
BioA inh-2 = Mtb BioA enzyme inhibitors, dose response, biochemical, plate reader, cherry-pick samples, set 03. shares compounds with BioA inh-1. purified BioA enzyme. max activity, %. 310 tested, under 10 active. AID 651679, 2012;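 further: top concentration of the dilution series was 10 µM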
Target sequence (P9WQ81 whole entry, looked up): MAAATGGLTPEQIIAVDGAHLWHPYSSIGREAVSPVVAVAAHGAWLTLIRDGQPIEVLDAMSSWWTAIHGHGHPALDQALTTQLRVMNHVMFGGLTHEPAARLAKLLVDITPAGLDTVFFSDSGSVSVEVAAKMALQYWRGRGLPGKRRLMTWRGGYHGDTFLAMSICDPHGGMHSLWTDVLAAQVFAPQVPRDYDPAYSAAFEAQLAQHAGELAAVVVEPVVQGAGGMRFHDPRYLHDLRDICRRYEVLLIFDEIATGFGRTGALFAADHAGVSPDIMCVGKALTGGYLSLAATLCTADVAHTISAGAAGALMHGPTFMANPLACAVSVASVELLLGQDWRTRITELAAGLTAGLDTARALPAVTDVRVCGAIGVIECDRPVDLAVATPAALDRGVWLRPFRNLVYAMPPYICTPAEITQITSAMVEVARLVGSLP
HepG2 tox 2 = cytotoxicity in HepG2 cells, dose response, cytotoxicity control, cell-based, plate reader, cherry-pick, two tests. shares compounds with BioA inh-1. max activity, %. 310 tested, under 10 active. AID 651898, 2012
NIH3T3 tox 5 = cytotoxicity in NIH3T3 fibroblasts, dose response, cytotoxicity control, cell-based, plate reader, cherry-pick, two tests | 310 tested, under 10 active | activity change, negative = cytotoxicity, % at 26 µM | shares compounds with BioA inh-1
* = called active by the depositor; i = inactive; ? = inconclusive; nt = not tested or not shown; [ ] = dose if it differs, or a comment. Unless noted, how the calls were made is not given here.

SMILES	MazEF act	BJeLR lethal	PfHsp40 rescue	BioA inh-1	SARS 3CLpro inh	Y pestis TopoI	BioA inh-2	HepG2 tox 2	NIH3T3 tox 5
O=C(C1CCCN(S(=O)(=O)c2cccnc2)C1)N1CCn2c1nc1ccccc12 (stereo not drawn)	2	-8	1	46*	1	4	-5	11	2
COc1cccc(NC(=O)CCC2CCN(C(=O)c3ccc(C(C)=O)s3)CC2)c1	6	6	1	72*	-2	19	2	-13	0
O=C(Nc1ccc2snnc2c1)N1CCN(c2ccccc2)CC1	5	-6	-1	75*	1	4	-8	16	1
O=C(C1CC1)N1CC[C@@H]2[C@H]1c1cc(Br)ccc1N[C@@H]2CO	nt	nt	nt	88*	nt	nt	-3	i	-7
COc1ccc(C(=O)NC(=S)NNC(=O)c2cccc(C)c2)cc1	1	5	nt	nt	nt	nt	nt	nt	nt
CNC(=O)C[C@H]1CC[C@@H]2[C@H](COC[C@@H](O)CN2C(=O)Nc2ccc3c(c2)OCO3)O1	nt	nt	nt	50*	nt	nt	-8	i	-4
Clc1ccc(/C=C/c2nc3ccccc3[nH]2)c(Cl)c1	32	25	0	-1	1	5	nt	nt	nt
Cc1noc(C)c1NC(=O)N(C)C[C@@H]1Oc2ccc(NC(=O)Nc3ccc(F)cc3)cc2CC(=O)N([C@H](C)CO)C[C@@H]1C	nt	nt	nt	1	nt	nt	nt	nt	nt
C/C=C/c1ccc2c(c1)O[C@@H](CN(C)C(=O)Nc1ccc(OC)cc1)[C@@H](C)CN([C@@H](C)CO)S2(=O)=O	nt	nt	nt	41*	nt	nt	9	i	3
C[C@@H]1CCCCO[C@@H](CN(C)Cc2ccc(C(=O)O)cc2)[C@H](C)CN([C@@H](C)CO)C(=O)c2cc(NS(=O)(=O)c3ccc(Cl)cc3)ccc2O1	nt	nt	nt	1	nt	nt	nt	nt	nt
COc1ccc(Nc2nc(N)nc(CSc3n[nH]c(-c4ccccc4)n3)n2)cc1	-9	4	-1	1	-1	-16	nt	nt	nt
CN1c2ccc(-c3cccc(F)c3)cc2[C@H]2[C@H](CCN2C(=O)c2ccc3c(c2)OCO3)[C@H]1CO	nt	nt	nt	99*	nt	nt	-5	i	-3[23.5 µM]
CN1CCN(c2ncnc3c2[nH]c2ccc(F)cc23)CC1	6	-9	0	70*	-2	-10	-6	-9	-5
CCC(CO)[n+]1c(C)cc(/C=C2\Sc3ccccc3N2Cc2ccccc2)cc1C (stereo not drawn)	22	nt	4	53*	-4	16	-6	14	-9
CC(C)NC(=O)N(C)C[C@H]1OCCCC[C@H](C)Oc2ccc(NC(=O)Nc3ccc(F)cc3)cc2C(=O)N([C@@H](C)CO)C[C@H]1C	nt	nt	nt	-1	nt	nt	nt	nt	nt
Clc1ccc(CSc2ncn(-c3ccccc3)n2)cc1	-15	1	0	-1	2	10	nt	nt	nt
CC(=O)N1[C@@H]2c3ccc(-c4cccnc4)c(=O)n3C[C@@H]2[C@@H](CO)[C@@H]1C(=O)NCc1ccccc1Cl	nt	nt	nt	85*	nt	nt	9	i	-9
COc1ccc(Cn2ccc(=O)c(Cc3c(Cl)cccc3Cl)c2C)cc1	3	-4	2	43*	1	1	5	?	?
COc1ccc(CN(C)C[C@H]2OCCCC[C@@H](C)Oc3ccc(NC(=O)c4ccncc4)cc3C(=O)N([C@@H](C)CO)C[C@@H]2C)cc1	nt	nt	nt	4	nt	nt	nt	nt	nt
CC(=O)c1ccc(N2CCN(C(=O)c3ccc(Br)cc3)CC2)c(F)c1	1	-5	1	93*	5	23	-6	-11	2
N#C[C@H]1[C@@H](c2ccccc2)[C@@H](CO)N1C(=O)Nc1cccc(F)c1	nt	nt	nt	77*	nt	nt	17	i	8
Cc1ccc(C#N)c(SCc2cccc(Br)c2)n1	-7	-6	7	0	nt	13	nt	nt	nt
CSc1ccccc1NC(=O)Nc1ccc(F)c(Cl)c1	0	-3	-1	nt	0	2	nt	nt	nt
COC(=O)c1sc(N)c(C(=O)OC)c1CSc1nnc(-c2ccccc2Cl)n1C	0	-5	1	59*	-2	16	-5	7	-8
CO[C@H]1CN(C)C(=O)c2cc(NC(=O)C3CCC3)ccc2OC[C@@H](C)N(Cc2cccnc2)C[C@H]1C	nt	nt	nt	0	nt	nt	nt	nt	nt
SMILES	MazEF act	BJeLR lethal	PfHsp40 rescue	BioA inh-1	SARS 3CLpro inh	Y pestis TopoI	BioA inh-2	HepG2 tox 2	NIH3T3 tox 5
CC(=O)NC(NC(=S)Nc1ccc(C)cc1C)C(Cl)(Cl)Cl (stereo not drawn)	5	21	-1	-1	1	6	nt	nt	nt
Cn1nnc2cc(C(=O)Nc3cccnc3)ccc21	4	-4	0	55*	-3	3	-7	25	2
Oc1ccc(C[C@@H]2CNC(=S)N2CCc2cc(C(F)(F)F)cc(C(F)(F)F)c2)cc1	4	-8	3	1	nt	-8	nt	nt	nt
COc1ccc(S(=O)(=O)Nc2ccc3c(c2)C(=O)N([C@H](C)CO)C[C@@H](C)[C@H](CN(C)S(=O)(=O)c2ccc(OC)cc2)OCCCC[C@H](C)O3)cc1	nt	nt	nt	-10	nt	nt	nt	nt	nt
C[C@@H]1CN([C@@H](C)CO)C(=O)c2cc(C#Cc3ccccc3F)cnc2O[C@H]1CN(C)C(=O)Cc1cccnc1	nt	nt	nt	5	nt	nt	nt	nt	nt
COc1ccc(C2c3c(oc4ccc(Cl)cc4c3=O)C(=O)N2CCN2CCOCC2)cc1 (stereo not drawn)	3	0	1	72*	-1	-12	-6	10	6
CC(=O)c1ccc(C(=O)N2CCCC(CCC(=O)N(C)CCc3ccccn3)C2)s1 (stereo not drawn)	11	5	-1	66*	1	2	3	-15	-10
COCC(=O)Nc1ccc2c(c1)C(=O)N(C)C[C@@H](OC)[C@@H](C)CN(Cc1ccncc1)[C@H](C)CO2	nt	nt	nt	-2	nt	nt	nt	nt	nt
Cc1ccc(NCc2nnc(SCC(=O)N3CCc4ccccc43)n2C)cc1	7	12	0	47*	0	19	-9	12	-10
O=C(c1ccccc1F)N1CC[C@@H]2[C@H](CO)Nc3ccc(Br)cc3[C@@H]21	nt	nt	nt	83*	nt	nt	-6	i	7
c1ccc(-c2nnsc2-c2ncc[nH]2)cc1	-1	5	2	nt	4	-11	nt	nt	nt
O=C(CSc1nc2c(c(=O)n1-c1ccc(Cl)cc1)SCC2)N1CCOCC1	-5	0	0	56*	-4	4	-7	-6	-4
